The values below come from PubChem BioAssay (NCATS).

The nature of test [1]: Quantitative High-Throughput drug screen in 47 multiple myeloma cell lines against the NCATS MIPE library collection: KMS28BM_JCRB cell viability assay (AID 1919874). Note: nearly all actives have a fitted effect of over 35% in size. Note: potency is the fitted concentration of half-maximal effect. The settings on record: CellTiter-Glo ATP, 48 h; series mostly up to 45.8 µM. The gist of the method:
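500 cells/well per myeloma line exposed to pinned MIPE 4.0 compounds for 48 h at 37 °C, 5% CO2. Viability read as ATP by CellTiter-Glo luminescence, normalised to DMSO-only (100%) and media-only (0%) wells.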
(In general: ATP-based viability assays read luminescence as a measure of living cells.)

The nature of test [2]: qHTS for identification of novel therapeutic agents for treatment of microphthalmiaassociated transcription factor (MiT) renal cell carcinoma (RCC) (AID 1963991; calls by dose curve; note: potency is the fitted concentration of half-maximal effect). The settings on record: CellTiter-Glo, 48 h; for z-score: stronger effect = lower value; for Potency: active = Z-AUC below -0.8 in all three lines. The method, boiled down: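 Viability of three TFE3-fusion renal carcinoma lines measured by CellTiter-Glo after 48 h treatment with each of 1912 compounds at 11 concentrations. Responses scaled between DMSO (100%) and empty wells (0%) before curve fitting.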

The nature of test [3]: qHTS profiling for inhibitors of Plasmodium falciparum proliferation (AID 504749). Note: potency is the fitted concentration of half-maximal effect; nearly all actives have a fitted effect of over 60% in size. The settings on record: P. falciparum in erythrocytes, SYBR Green DNA, 72 h. The method, boiled down: (§1)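 P. falciparum-infected erythrocytes (0.3% parasitemia, 2.5% hematocrit) incubated with compound 72 h at 37 C, 5% CO2. Parasite DNA detected by SYBR Green after lysis, overnight at room temperature; normalised to 0.29 uM artemisinin and DMSO.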
A general note: In qHTS, concentration-response curves come from the screen itself.

A further test has as its system 3D7. The test is described as above. The settings on record: P. falciparum in erythrocytes, SYBR Green DNA, 72 h; series mostly up to 28.7 µM. The gist of the method:
as §1

For the next test, the system named is 7G8. The test is described as above. The settings on record: P. falciparum in erythrocytes, SYBR Green DNA, 72 h; series mostly up to 28.7 µM. The gist of the method:
as §1

The next test deals with AA1029. The test is described as above. The settings on record: P. falciparum in erythrocytes, SYBR Green DNA, 72 h; series mostly up to 28.7 µM. The gist of the method:
as §1

The next test concerns AS120. The test is described as above. The settings on record: P. falciparum in erythrocytes, SYBR Green DNA, 72 h; series mostly up to 28.7 µM. The method, boiled down: as §1
Test [4] in a line: qHTS drug screen for cell cycle checkpoint inhibitors in PARPi-resistant BRCA-mutant ovarian cancer cell lines. (AID 1963452; calls by dose curve). The settings on record: PEO1/OlaR viability, CellTiter-Glo luminescence, 96 h, stronger effect = lower value. The method, boiled down: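 PEO1, PEO4 and PEO1/OlaR ovarian cancer cells, 600 per well, exposed 96 h at 37C to a dilution series. Viability read by CellTiter-Glo luminescence, normalized to DMSO and empty wells; activity summarized as Z-AUC.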

A further test relates to ATS189. Description: qHTS profiling for inhibitors of Plasmodium falciparum proliferation (AID 504749). Note: potency is the fitted concentration of half-maximal effect; nearly all actives have a fitted effect of over 60% in size. The settings on record: P. falciparum in erythrocytes, SYBR Green DNA, 72 h; series mostly up to 28.7 µM. The method, boiled down: as §1
The target in test [5] is Cytochrome P450 3A4 (Homo sapiens) (UniProt P08684). Description: qHTS for inhibitors of CYP3A4 against the NCATS DSHEA and TCM libraries (AID 1919971).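 Note: % is set by controls: 0 for no effect and ±100 for the full control effect; inhibition lowers luminescence from luciferin made by CYP3A4.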 The settings on record: recombinant CYP3A4 enzyme activity, luminescence qHTS; series mostly up to 34.1 µM. The gist of the method: (§2)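 Read-out is luminescence after P450-Glo detection (30 min, RT). Before that: 15 min compound–enzyme preincubation, then 30-45 min reaction with 1x NADPH regeneration solution, substrate concentration isoform-specific.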
Chain of Cytochrome P450 3A4 (Homo sapiens) (P08684 whole entry, looked up, canonical isoform): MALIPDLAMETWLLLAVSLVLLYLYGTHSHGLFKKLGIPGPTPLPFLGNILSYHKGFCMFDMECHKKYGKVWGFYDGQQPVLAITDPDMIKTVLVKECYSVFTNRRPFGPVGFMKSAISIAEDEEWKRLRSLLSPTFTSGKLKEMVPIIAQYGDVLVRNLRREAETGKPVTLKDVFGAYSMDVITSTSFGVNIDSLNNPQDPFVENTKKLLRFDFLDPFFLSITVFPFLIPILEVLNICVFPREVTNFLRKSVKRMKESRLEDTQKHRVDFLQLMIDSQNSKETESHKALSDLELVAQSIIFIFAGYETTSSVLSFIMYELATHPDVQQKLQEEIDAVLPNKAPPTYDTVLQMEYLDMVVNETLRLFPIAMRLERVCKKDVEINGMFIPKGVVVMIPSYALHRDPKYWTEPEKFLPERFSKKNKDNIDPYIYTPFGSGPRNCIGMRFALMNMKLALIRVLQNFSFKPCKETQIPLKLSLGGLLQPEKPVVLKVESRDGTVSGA

Test [6] addresses Cytochrome P450 2C19 (Homo sapiens) (UniProt P33261). Kind of test: qHTS for inhibitors of CYP2C19 against the NCATS DSHEA and TCM libraries (AID 1919974).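 Note: luminescence from luciferin released by CYP2C19 oxidation of a pro-luciferin substrate; % is set by controls: 0 for no effect and ±100 for the full control effect.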 The settings on record: CYP2C19 enzyme inhibition, luminescence qHTS; series mostly up to 34.1 µM. The gist of the method:
as §2

A short description of test [7]: KB-3-1 P-gp reporter qHTS against the NCATS DSHEA and TCM libraries (AID 1919975). Note: 0% is about no effect. The settings on record: KB-3-1 parental cells, CellTiter-Glo luminescence viability, 72 h; series mostly up to 26.1 µM. The method, boiled down:
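Cell viability by CellTiter-Glo luminescence following ~72 h compound exposure (concentration-response). Uses parental, non-P-gp-overexpressing KB-3-1 line, 500 cells/well in DMEM/10% FBS, attached ~4 h before dosing.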

Test [8] has as its target Cytochrome P450 1A2 (Homo sapiens) (UniProt P05177). Description: qHTS for inhibitors of CYPIA2 against the NCATS DSHEA and TCM libraries (AID 1919976).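 Note: light from luciferin formed by CYP1A2 from a pro-luciferin substrate; % is set by controls: 0 for no effect and ±100 for the full control effect.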 The settings on record: recombinant CYP1A2 enzyme activity, luminescence; series mostly up to 37 µM. The method, boiled down: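 CYP1A2 + luciferin substrate, 100 mM KPO4-type buffer; cmpd 15 min RT; 1x NADPH regen, 30-45 min RT dark; detection reagent 30 min RT; luminescence. Minus-enzyme wells as background; furafylline intraplate control.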

Test [9] in a line: qHTS Counterscreen for compound interference against the NCATS DSHEA and TCM libraries (AID 1919978).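 Note: compounds preincubated with 1 µM D-luciferin or buffer before detection reagent; % of control where 0% means no effect.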 The settings on record: firefly luciferase detection reagent interference, luminescence. The method, boiled down:
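With 1 uM D-luciferin or phosphate buffer only, compounds at final 19.5 nM–39.8 uM were incubated for 15 min at room temperature. Luciferase detection reagent was then added, and luminescence was measured after a further 30 min at room temperature.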

A short description of test [10]: Dual reporter qHTS for agonist of Pregnane X Receptor (hPXR) against the NCATS DSHEA and TCM libraries: Fluorescence readout (AID 1920058). Note: 0% is about no effect. The settings on record: PXR dual reporter cells; series mostly up to 40 µM. The method, boiled down: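 HepG2 hPXR-Luc, 2000 cells/well, 5 h attach; cpds ~24 h, 37 °C/5% CO2; CellTiter-Fluor 1 h; fluor. Ex/Em 405/540 nm = viability.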

Test [11] has as its target Nuclear receptor subfamily 1 group I member 2 (Homo sapiens) (UniProt O75469). Description: Dual reporter qHTS for antagonist of Pregnane X Receptor (hPXR) against the NCATS DSHEA and TCM libraries: Luminescence Readout (AID 1920060). Note: 0% is about no effect. The settings on record: hPXR dual reporter cells, luciferase luminescence, antagonist mode; series mostly up to 40 µM. The method, boiled down: (§3)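 Rifampicin-stimulated (2 uM final) hPXR-luciferase HepG2 cells were treated for 24 h with DSNP/TCM substances. Viability came from CellTiter-Fluor fluorescence, reporter activity from ONE-Glo luminescence.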

Test [12] can be described thus: Dual reporter qHTS for antagonist of Pregnane X Receptor (hPXR) against the NCATS DSHEA and TCM libraries: Fluorescence Readout (AID 1920061). Note: 0% is about no effect. The settings on record: PXR dual reporter cells, antagonist mode; series mostly up to 40 µM. The method, boiled down: as §3
[13] abbreviates: TFE3-RCC UOK109 viability, measured here: UOK109 Z-AUC.
Setting [14] is: TFE3-RCC viability, measured here: UOK124 Z-AUC.
The mark [15] stands for this setting: TFE3-RCC viability, measured here: UOK145 Z-AUC.
The mark [16] stands for this setting: measured here: PEO1 parental Z-AUC.

SMILES strings stand for the structures. Records with an inconclusive call do not appear. Calls of active or inactive are those of the source. Unless noted, calls come from the whole dose curve; as a rule, active = well fitted curve in the direction sought with a large enough effect; inconclusive = small, poorly fitted or top-dose-only effect, or another doubt; inactive = no such curve, though single readings can be large; an effect the other way counts as inactive or inconclusive.

Chain of Cytochrome P450 1A2 (Homo sapiens) (P05177 whole entry, looked up): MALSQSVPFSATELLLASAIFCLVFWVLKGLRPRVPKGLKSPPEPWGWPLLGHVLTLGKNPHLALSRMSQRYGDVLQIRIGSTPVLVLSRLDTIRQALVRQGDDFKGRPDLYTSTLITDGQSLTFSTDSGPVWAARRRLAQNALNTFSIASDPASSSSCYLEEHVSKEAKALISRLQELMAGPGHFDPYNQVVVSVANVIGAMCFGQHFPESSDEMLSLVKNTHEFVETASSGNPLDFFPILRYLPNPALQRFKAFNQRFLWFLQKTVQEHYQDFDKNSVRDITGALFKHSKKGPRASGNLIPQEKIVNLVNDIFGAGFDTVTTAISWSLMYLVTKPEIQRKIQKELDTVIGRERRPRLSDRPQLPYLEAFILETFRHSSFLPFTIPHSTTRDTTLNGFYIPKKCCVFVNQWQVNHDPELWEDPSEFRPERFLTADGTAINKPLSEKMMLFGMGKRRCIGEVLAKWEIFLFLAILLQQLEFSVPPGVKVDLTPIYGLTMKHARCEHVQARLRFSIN
Chain of Nuclear receptor subfamily 1 group I member 2 (Homo sapiens) (O75469 whole entry, looked up): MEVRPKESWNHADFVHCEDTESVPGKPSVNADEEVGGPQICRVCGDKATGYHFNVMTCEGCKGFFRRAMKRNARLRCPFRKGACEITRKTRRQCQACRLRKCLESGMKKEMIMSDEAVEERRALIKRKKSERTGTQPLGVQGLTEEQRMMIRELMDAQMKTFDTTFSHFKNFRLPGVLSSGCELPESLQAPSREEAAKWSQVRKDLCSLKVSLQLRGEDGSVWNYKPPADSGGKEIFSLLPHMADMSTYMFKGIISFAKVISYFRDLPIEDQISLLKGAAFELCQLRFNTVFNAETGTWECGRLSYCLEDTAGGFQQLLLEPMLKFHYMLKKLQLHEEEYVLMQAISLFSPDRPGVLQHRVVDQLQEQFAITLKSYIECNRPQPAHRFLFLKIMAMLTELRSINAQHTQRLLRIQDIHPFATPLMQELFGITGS
Chain of Cytochrome P450 2C19 (Homo sapiens) (P33261 whole entry, looked up): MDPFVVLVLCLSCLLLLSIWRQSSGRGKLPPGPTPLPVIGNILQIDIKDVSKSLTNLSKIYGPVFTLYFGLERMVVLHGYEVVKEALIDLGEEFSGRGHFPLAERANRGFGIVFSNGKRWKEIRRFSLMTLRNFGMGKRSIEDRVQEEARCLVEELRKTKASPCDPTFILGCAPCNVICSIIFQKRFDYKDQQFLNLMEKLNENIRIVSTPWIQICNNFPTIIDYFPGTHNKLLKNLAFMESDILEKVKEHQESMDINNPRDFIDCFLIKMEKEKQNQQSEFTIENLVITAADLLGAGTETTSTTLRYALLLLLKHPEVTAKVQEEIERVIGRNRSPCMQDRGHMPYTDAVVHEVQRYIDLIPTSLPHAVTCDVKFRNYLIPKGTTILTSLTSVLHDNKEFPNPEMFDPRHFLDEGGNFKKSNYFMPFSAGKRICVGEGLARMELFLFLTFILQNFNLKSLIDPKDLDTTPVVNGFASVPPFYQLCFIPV

With `CCCCCCCCCCCC(CC1OC(=O)C1CCCCCC)OC(=O)C(CC(C)C)NC=O` (stereo not given), the Potency result in test [1] is “inactive”. Also, the results for the z-score in test [2] (setting [13]), in test [2] (setting [14]) and in test [2] (setting [15]) were 0.558, -0.129 and 0.669, respectively. The Potency was 0.355 µM (active) in test [3] (parasite line A); 0.708 µM (active) in test [3] (parasite line B); 1.12 µM (active) in the test with 3D7; 2.51 µM (active) in the test on 7G8; 0.447 µM (active) in the test with AA1029; 0.316 µM (active) in the test with AS120.

As to `CCN(CC)CCNC(=O)c1c(C)[nH]c(C=C2C(=O)Nc3ccc(F)cc32)c1C`, the Potency in test [1] is 5.4 µM (active); in [2] (TFE3-RCC UOK109 viability), 34 µM (active). Besides, the z-score in test [2] (setting [13]) is -1.15; in [2] (setting [14]), -1.68; in test [2] (setting [15]), -1.38.

As to `Cc1ccc(-n2[nH]c(C)c(N=Nc3cccc(-c4cccc(C(=O)O)c4)c3O)c2=O)cc1C`, the Z-AUC in test [4] was -0.217 (inactive); in test [4] (setting [16]), -0.314; in [4] (measured here: PEO4 Z-AUC) it was 0.208.

For `COc1cccc2c1C(=O)c1c(O)c3c(c(O)c1C2=O)C[C@@](O)(C(=O)CO)C[C@@H]3O[C@H]1C[C@H](N)[C@H](OC2CCCCO2)[C@H](C)O1` (stereo not given in full), the Potency is 1.66 µM (active) in test [1]; 3.16 µM (active) in test [3] (parasite line A); 4.47 µM (active) in test [3] (parasite line B); 2.24 µM (active) in the test on 3D7; 0.794 µM (active) in the test on 7G8; 3.55 µM (active) in the test on AA1029. Besides, the Potency is 2.51 µM (active) in the test on AS120 and 11.2 µM (active) in the test with ATS189.

For `C[C@@]12C[C@@]3(O)O[C@@H](O1)[C@]1(COC(=O)c4ccccc4)[C@@H]3C[C@@]12O[C@@H]1O[C@H](CO)[C@@H](O)[C@H](O)[C@@H]1O`, the Potency result in test [5] and in test [8] was “inactive” each time. In addition, the call in [6], in test [7], in [10], in test [11] and in test [12] was inactive. The max response in test [9] is 0.508% (inactive). Further, the z-score is -0.0471 in test [2] (setting [13]), 0.702 in test [2] (setting [14]) and -0.0246 in [2] (setting [15]).

As for `O=C1NCCc2[nH]c(-c3ccncc3)cc21`, the results for the Z-AUC in [4], in test [4] (setting [16]) and in test [4] (measured here: PEO4 Z-AUC) were -1.33 (inactive), -1 and -1.61, respectively.

On to `Cc1cc(C(=O)NOCCO)c(Nc2ccc(I)cc2F)n(C)c1=O`, for which the Z-AUC in [4] is -0.774 (inactive); in [4] (setting [16]), -1.14; in [4] (measured here: PEO4 Z-AUC), -0.82.

On to `C=CC(=O)Nc1cccc(Nc2nc(NC3CCC(N(C)C)CC3)nc3c2ncn3C(C)C)c1` (stereo not given), for which the Potency in [1] is 0.209 µM (active); in test [2] (TFE3-RCC UOK109 viability) it was 0.0469 µM (active). The z-score is -3.03 in test [2] (setting [13]), -0.935 in [2] (setting [14]) and -1.36 in [2] (setting [15]).

As for `CN(CC(=O)N(Cc1ccc(C2CCCCC2)cc1)c1ccc(C(=O)O)c(O)c1)S(=O)(=O)c1c(F)c(F)c(F)c(F)c1F`, the Z-AUC was 0.87 (inactive) in [4], 0.115 in test [4] (setting [16]) and 0.274 in [4] (measured here: PEO4 Z-AUC).

As to `CCS(=O)(=O)Nc1ccc2[nH]c(O)c(C(=Nc3ccc(CN4CCCCC4)cc3)c3ccccc3)c2c1`, the Z-AUC in test [4] was -1.37 (inactive); in [4] (setting [16]), -1.2; in [4] (measured here: PEO4 Z-AUC), -1.32.

In the case of `c1coc(CNc2ncnc3nc[nH]c23)c1`, the Z-AUC is 0.877 (inactive) in test [4], 0.956 in test [4] (setting [16]) and 1.1 in [4] (measured here: PEO4 Z-AUC).

`N#Cc1c(C2CCNCC2)cc(-c2c(O)cccc2OCC2CC2)nc1N`: the values for the Z-AUC in [4], in [4] (setting [16]) and in test [4] (measured here: PEO4 Z-AUC) were 0.339 (inactive), 0.598 and 0.733, respectively.
